According to PubChem BioAssay (NCI):
Compounds without any hit were thinned out: in the full panel of roughly 83,000, 20% have a hit.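 Testing used 96-well plates and a 48-hour single-concentration exposure. Example: -40 means 40% of the starting cells died.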 Unmarked numbers belong to inactive results. The source made the active and inactive calls.

Test system: NCI-H460 lung
Test: NCI-60 one-dose screen, 48 h (100 = growth as untreated, 0 = no growth, -100 = all killed)
Conditions: 10 µM unless noted
Protocol: Growth inhibition of the NCI-H460 human Non-Small Cell Lung tumor cell line is measured as a screen for anti-cancer activity. Cells are grown in 96 well plates and exposed to the test compound for 48 hours. Compounds are tested at a single concentration, which is 10^-5 M for most compounds. The reported endpoint is percent growth (GI% or GIPRCNT), where numbers from 0 - 100% represent growth inhibition, and numbers from -100% - 0 represent cell death. For example, a value of 40 represents 60% growth inhibition. A value of 0 means no net growth occurred over the course of the experiment. A value of -40 indicates 40% of cells at the beginning of the experiment died by the end of the experiment. A value of -100 means all cells are dead at the end of the experiment.
NCI-60 Human Tumor Cell Lines Screen was performed using the standard one-dose NCI protocol, which is described in more detail at https://dtp.cancer.gov/discovery_development/nci-60/default.htm.
Compounds with GIPRCNT values below 10 were considered active. Activity score was based on GIPRCNT using the following formula: […]
Score is 0 for GIPRCNT values of 100 or above, 50 for GIPRCNT values of 0, and 100 for GIPRCNT values of -100.

How did the growth turn out when `CC(=O)Nc1ccc(C(=O)COc2cccc(/C=C3\CCc4ccccc4C3=O)c2)cc1` was run?
The growth was 97.1%.

For `O=C(Nc1nn2c(-c3cc(C(F)(F)F)cc(C(F)(F)F)c3)nnc2s1)C1CCCC1`, which growth is on record?
Its growth is 3.63% (active).

With `CC[C@@H](c1ccc(O)c(O)c1)[C@@H](CC)c1ccc(O)c(O)c1` as the compound, how does the growth read?
Its growth is 111%.

Which growth does the source give for `CCN(CC)CCNCC(=O)Oc1ccc(/C=C/C(=O)CC(=O)/C=C/c2ccc(OC(=O)CNCCN(CC)CC)c(OC)c2)cc1OC` here?
The growth was 3.7% (active).

With `O=C(N/N=C/c1ccc(Cl)cc1Cl)c1ccccc1Nc1cccc(C(F)(F)F)c1` as the compound, how does the growth read?
Its growth is 104%.

How did the growth turn out when `COc1ccc2c(c1)c(CC(=O)[Se]C)c(C)n2C(=O)c1ccc(Cl)cc1` was run?
The growth was 3.41% (active).

With `O=C1OC2(c3ccccc31)c1ccccc1-c1ccccc12` as the compound, how does the growth read?
Its growth is 106%.

For `N#Cc1c(-c2ccc(F)cc2)n2c(nc1=O)SC(=O)C2=O`, which growth is on record?
The growth was 101%.

Which growth does the source give for `COc1ccc(C2=NN(C(C)=O)C(c3c(C)nn(-c4ccccc4)c3N3CCOCC3)C2)cc1` (stereo not given) here?
The growth was 98.7%.

`O=CN1N=C(c2ccc(Nc3ccnc4cc(Cl)ccc34)cc2)CC1c1ccc(Cl)cc1` (stereo not given) was tested. Which growth did it give?
Its growth is 6.99% (active).

How did the growth turn out when `O=C(NC1CCS(=O)(=O)C1)c1ccc(C(=O)c2ccccc2)cc1` (stereo not given) was run?
The growth was 104%.

With `COc1ccc(OC)c2c1CCC1(C2)NC(=O)NC1=O` (stereo not given) as the compound, how does the growth read?
The growth was 107%.

With `Cc1ccccc1NC(=O)N/C(N)=N/c1nc2ccccc2s1` as the compound, how does the growth read?
The growth was 11.7%.

For `O=C(NC1CCCCC1)c1ccc(Nc2ncnc3c2cnn3-c2ccccc2)cc1`, which growth is on record?
The growth was 42.2%.

How did the growth turn out when `COc1ccc(C2=NN(C(C)=O)C(c3cccc(Nc4ccnc5cc(Cl)ccc45)c3)C2)cc1` (stereo not given) was run?
Its growth is 64.9%.

How did the growth turn out when `COc1ccc(C(=O)COc2cccc(/C=C3\CSc4ccc(Cl)cc4C3=O)c2)cc1` was run?
Its growth is 101%.

For `O=C(Oc1cccc2ccccc12)c1ccccc1C(=O)c1ccccc1`, which growth is on record?
Its growth is 93.2%.

With `COc1ccc2c(c1)CC/C(=C\c1ccc(OCC(=O)Nc3nc4ccccc4s3)cc1)C2=O` as the compound, how does the growth read?
The growth was 113%.

`COc1cc(/C=C/C(=O)c2c(C)n([O-])c3ccccc3[n+]2=O)cc(OC)c1OC` was tested. Which growth did it give?
The growth was 20.6%.

Which growth does the source give for `CCCCN=C(N)c1ccc(OCCSCCOc2ccc(C(N)=NCCCC)cc2)cc1` here?
Its growth is 30.3%.

For `O=C(Nc1cccc(-n2cc(-c3ccncc3)c(-c3cc(O)cc(Cl)c3)n2)c1)Nc1ccc(Cl)c(Cl)c1`, which growth is on record?
The growth was 0.213% (active).

With `CCCCCCC(CC#N)(CCC)CCCC` (stereo not given) as the compound, how does the growth read?
Its growth is 98.9%.

How did the growth turn out when `COc1cc(NC(=O)NCc2ccco2)ccc1-c1ccc(NC(=O)NCc2ccco2)cc1OC` was run?
The growth was 35.8%.

How did the growth turn out when `COc1cc2c(cc1OC)C(=O)/C(=C/c1cccc(OCC(=O)c3ccccc3)c1)C2` was run?
Its growth is 90.4%.

How did the growth turn out when `CC1Cc2ccccc2N1C(=O)c1ccc(C(=O)c2ccccc2)cc1` (stereo not given) was run?
Its growth is 99.3%.

With `CCCCCCCCCCCCC1CCCC(C)C1` (stereo not given) as the compound, how does the growth read?
Its growth is 101%.

For `COc1cc(/C=C\C(C)=N\Nc2ccccc2)ccc1O`, which growth is on record?
Its growth is 111%.

For `Cc1ccc(C(NC(=O)c2ccccc2)c2ccc3cccnc3c2O)cc1` (stereo not given), which growth is on record?
Its growth is 4.02% (active).

Which growth does the source give for `CCc1ccc(-c2nc(SCC(=O)NC3CCCCC3)n[nH]2)cc1` here?
The growth was 90.8%.

Which growth does the source give for `COc1ccc2c(c1)sc1nc(-c3ccc(N(C)C)cc3)cn12` here?
The growth was 85%.

Which growth does the source give for `Cc1[nH]cnc1/C=C1\SC(N2CCCCC2)=NC1=O` here?
Its growth is 109%.

How did the growth turn out when `COCCCNS(=O)(=O)c1ncnc2nc[nH]c12` was run?
The growth was 105%.

For `CCCCNCCCN(CCCC)CCCNCCCC`, which growth is on record?
Its growth is 101%.

For `Nc1ccc(Oc2c(F)c(F)c(Oc3ccc(N)cc3)c(F)c2F)cc1`, which growth is on record?
The growth was 112%.

Which growth does the source give for `COC(=O)[C@H](Cc1cn(C)cn1)NC(=O)[C@H](C)NC(=O)Nc1cc(C(F)(F)F)cc(C(F)(F)F)c1` here?
Its growth is -34.3% [100 µM] (active).

`O=C(CSc1ncc(-c2ccccc2)n1-c1ccccc1)Nc1ccc(-c2nc3ccccc3s2)cc1` was tested. Which growth did it give?
The growth was 36.3%.

For `CC(=O)Nc1cc2c3c(cccc3c1)-c1ccccc1-2`, which growth is on record?
The growth was 64.4%.

With `COc1cccc(C=Nc2cc(C(C)C)c(O)cc2C)c1O` as the compound, how does the growth read?
Its growth is 107%.

How did the growth turn out when `O[N+]1=CC=CCC1=S.On1ccccc1=S.[Zn]` was run?
The growth was -70.5% (active).

Which growth does the source give for `N#Cc1ccc(-c2csc(Nc3ccc4nc5n(c(=O)c4c3)CCC5)n2)cc1` here?
Its growth is 101%.
